Experimental data: PubChem BioAssay (NCATS)
Results filed as inconclusive are left out. The source made the active and inactive calls. Calls follow the shape of the dose curve; as a rule, active = well fitted cell-killing curve with a large enough effect; inconclusive = small, poorly fitted or top-dose-only effect; inactive = flat fitted curve, though single readings scatter.

Test: Cell Viability - Mesenchymal (AID 546);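 also: cells exposed to compound for 40 hours before reading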
Details: mesenchymal cells viability, qHTS; series mostly up to 91.7 µM
From the text: NIH Chemical Genomics Center [NCGC]
NIH Molecular Libraries Screening Centers Network [MLSCN]
National Institutes of Environmental Health Sciences [NIEHS]
National Toxicology Program [NTP]
We have developed a 1536-well cell-based assay for quantitative high throughput screening (qHTS) against a number of cell lines to determine in vitro cytotoxicity of small molecules. This particular assay uses the kidney mesenchymal cell line which is derived from normal human renal glomeruli.
NCGC Assay Protocol Summary:
The CellTiter-Glo luminescent cell viability assay (Promega) is a homogeneous method to measure the number of viable cells in culture. The end point readout of this assay is based on quantitation of intracellular ATP, an indicator of metabolic activity, using the luciferase reaction. Luciferase catalyzes the oxidation of beetle Luciferin to oxyluciferin and light in the presence of ATP. The luminescent signal is proportional to amount of ATP present.
Using the CellTiter-Glo luminescent cell viability assay, the amount of cellular ATP was measured in the kidney mesenchymal cell line with complete culture medium following compound treatment for 40 hours. The assay was performed in opaque white Kalypsys 1536-well plates. In the screen, tamoxifen and doxorubicin were used as positive controls. Library compounds were measured for their ability to cause acute toxicity in the cell line, as reflected by a decrease in intracellular ATP levels, in a concentration-dependent manner. […] AC50 values were determined from concentration-response data modeled with the standard Hill equation.
qHTS protocol for CellTiter Glo kidney mesenchymal cells cellular assay
[Step] [Parameter] [Value] [Description]
1. Reagent; 5 uL; 1000 kidney mesenchymal cells/well
2. Time; 5 hr; 37 °C incubation
4. Controls; 23 nL; Tamoxifen 0.34 uM to 100 uM & Doxorubicin 0.02 nM to 100 uM
5. Time; 40 hr; 37 °C incubation
6. Reagent; 5 uL; CellTiter Glo reagent
7. Time; 20 min; Room Temperature
8. Detection; Luminescence; Viewlux plate reader
Keywords: cell viability, cytotoxicity, Kidney mesenchymal cell line, luminescence, NTPHTS, NTPHTS_NCGC, NIEHS, EPA, DSSTox, MLSMR, MLSCN, NIH Roadmap, qHTS, NCGC

SMILES | outcome
CC(C)O | inactive
CCOC(C)OCC | inactive
O=P(O)(O)O | inactive
C[C@H](CCC(=O)O)[C@H]1CC[C@H]2[C@@H]3[C@H](O)C[C@@H]4C[C@H](O)CC[C@]4(C)[C@H]3C[C@H](O)[C@]12C | inactive
CCCCO | inactive
CO/N=C(/C(=O)N[C@@H]1C(=O)N2C(C(=O)O)=C(COC(N)=O)CS[C@H]12)c1ccco1 | inactive
OCc1ccccc1 | inactive
Cc1ccc(S(=O)(=O)O)cc1C | inactive
Nc1nccs1 | inactive
OC[C@H]1O[C@@H]2O[C@H]3[C@H](O)[C@@H](O)[C@@H](O[C@H]4[C@H](O)[C@@H](O)[C@@H](O[C@H]5[C@H](O)[C@@H](O)[C@@H](O[C@H]6[C@H](O)[C@@H](O)[C@@H](O[C@H]7[C@H](O)[C@@H](O)[C@@H](O[C@H]1[C@H](O)[C@H]2O)O[C@@H]7CO)O[C@@H]6CO)O[C@@H]5CO)O[C@@H]4CO)O[C@@H]3CO | inactive
CC1=CC(=O)NS(=O)(=O)O1 | inactive
CC/C=C\C/C=C\C/C=C\CCCCCCCC(=O)O | inactive
OB(O)O | inactive
CC(C)(C)CC(C)(C)c1ccc(OCCO)cc1 | inactive
CC[C@H]1OC(=O)[C@H](C)[C@@H](O[C@H]2C[C@@](C)(OC)[C@@H](O)[C@H](C)O2)[C@H](C)[C@@H](O[C@@H]2O[C@H](C)C[C@H](N(C)C)[C@H]2O)[C@](C)(O)C[C@@H](C)CN(C)[C@H](C)[C@@H](O)[C@]1(C)O | inactive
CC1=CCC2CC1C2(C)C (stereo not drawn) | inactive
O.O.O.O.O.O.O.O=S(=O)([O-])[O-].[Co+2] | inactive

SMILES | outcome
OCC(O)CO | inactive
CCCCC | inactive
CO | inactive
Oc1ccc(/C=C/c2cc(O)cc(O)c2)cc1 | inactive
COC(=O)c1ccccc1O | inactive
C[C@H]1O[C@@H](O[C@H]2[C@@H](O)C[C@H](O[C@H]3[C@@H](O)C[C@H](O[C@H]4CC[C@@]5(C)[C@H](CC[C@@H]6[C@@H]5C[C@@H](O)[C@]5(C)[C@@H](C7=CC(=O)OC7)CC[C@]65O)C4)O[C@@H]3C)O[C@@H]2C)C[C@H](O)[C@@H]1O | inactive
ClC(Cl)Cl | inactive
Nc1ncnc2c1ncn2[C@H]1CC[C@@H](CO)O1 | inactive
Cc1ncc[nH]1 | inactive
NC(N)=O | inactive
C/C=C/C=C/C(=O)O | inactive
NCCN | inactive
[O-][N+](=Nc1ccccc1)c1ccccc1 | inactive
OCl | inactive
C[C@H](CCC(=O)O)[C@H]1CC[C@H]2[C@@H]3CC[C@@H]4C[C@H](O)CC[C@]4(C)[C@H]3C[C@H](O)[C@]12C | inactive
c1ccc2ccccc2c1 | inactive
